Screens as filed in PubChem.
Shown are actives, neighbours in structure and some others; about 19% of the full set was active somewhere.
TDP1 cell CPT: qHTS for Inhibitors of human tyrosyl-DNA phosphodiesterase 1 (TDP1): qHTS in cells in presence of CPT. AID 686979, 2013. 12% of 420,000 active. Potency, µM (highest dose often 46.2 µM), inactives show at the highest dose activity change, negative = growth inhibition, actives largely listed as inhibitors. chicken DT40 Tdp1-/-;hTDP1 cells + 20 nM CPT, ATP luminescence, 48 h; further: nearly all actives have a fitted effect of over 55% in size
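Chicken DT40 Tdp1-/- cells stably complemented with human TDP1 were seeded at 400 cells/well in medium containing 20 nM camptothecin, exposed to pin-transferred compounds, and grown at 37 °C for at least 48 hr. Viability was read as ATP luminescence.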
HT1080-NT tox: qHTS for induction of synthetic lethality in tumor cells producing 2HG: qHTS for the HT-1080-NT fibrosarcoma cell line; HT-1080-NT fibrosarcoma viability, CellTiter-Glo ATP luminescence, 48 h; Potency, µM (titrated, usually from 46.1 µM), for the others: at the top dose activity, negative = less viability, hits mostly cytotoxic; 1.6% of 360,000 active; AID 686970, 2013;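 further: NT is the 2HG producing partner of a matched IDH1 knockdown line; 0% = DMSO-treated cells and -100% = media-only wells without cells; nearly all actives have a fitted effect of over 55% in size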
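Luminescent CellTiter-Glo readout after 48 hours of compound exposure at 37 degrees C defined viability of HT-1080-NT cells. Activity was normalized to DMSO wells and cell-free media wells; concentration-response curves were fitted and assigned curve classes.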
KB-V1 MDR tox: qHTS assay for MDR1-selective chemotherapeutics: Primary screen using the drug-selected MDR subline cells KB-V1. KB-V1 MDR cells viability, CellTiter-Glo, 72 h. Potency, µM (highest dose often 46.1 µM), usual class: cytotoxic. 3.4% of 400,000 active. AID 1347076, 2019; further: nearly all actives have a fitted effect of over 60% in size
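Cytotoxicity toward P-gp-expressing KB-V1 cells was determined as loss of CellTiter-Glo luminescence after 72 h at 37 degrees C. Compounds were tested in quantitative HTS format across a concentration range, with curves fitted to normalized data.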
KB-3-1 cytotox: qHTS assay for MDR1-selective chemotherapeutics: Primary screen using the parental adenocarcinoma cell KB-3-1 | KB-3-1 viability, CellTiter-Glo ATP luminescence, 72 h | Potency, µM (top dose mostly 46.1 µM), hits mostly cytotoxic | 1.4% of 400,000 active; further: nearly all actives have a fitted effect of over 60% in size
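KB-3-1 parental drug-naive adenocarcinoma cells in DMEM/10% FBS, incubated 72 h at 37 C with pin-transferred compounds across a concentration series. Viability by CellTiter-Glo luminescence; concentration-response curves fitted after normalization.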
HT1080 IDH1KD tx: qHTS for induction of synthetic lethality in tumor cells producing 2HG: qHTS for the HT-1080-IDH1KD cell line. Potency, µM (titrated, usually from 46.1 µM), inactives show at the top dose activity, negative = toxicity, hits mostly cytotoxic. HT-1080 IDH1 knockdown viability, ATP luminescence, 48 h. 2% of 360,000 active;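 further: 0% = DMSO wells and -100% = cell-free medium wells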
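CellTiter-Glo luminescence after 48 h compound exposure at 37 degrees C of IDH1-knockdown HT-1080 cells in 5% FBS RPMI. %Activity scaled between DMSO wells and cell-free media wells, with curves fitted and assigned curve classes.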
TDP1 cell noCPT: qHTS for Inhibitors of human tyrosyl-DNA phosphodiesterase 1 (TDP1): qHTS in cells in absence of CPT. DT40 Tdp1-/- hTDP1 cells, no CPT, ATP luminescence, 48 h. Potency, µM (highest dose often 46.2 µM), without a hit: at the highest dose activity change, negative = growth inhibition, actives largely listed as inhibitors. 15% of 420,000 active. AID 686978, 2013; further: nearly all actives have a fitted effect of over 55% in size
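Luminescent ATP content (CellTiter-Glo) served as the growth readout. Knockout chicken DT40 cells expressing human TDP1 were exposed to compounds without camptothecin for a minimum 48 hr at 37 °C.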
* = called active by the depositor; i = inactive; ? = inconclusive; · = no result given; ! = not active in a repeat; [ ] = dose if it differs, or a comment. The call rests on the fitted dose curve; in most records, active means well fitted curve in the direction sought with a large enough effect; inconclusive means small, poorly fitted or top-dose-only effect, or another doubt; inactive means no such curve, though single readings can be large; an effect the other way counts as inactive or inconclusive. Unless noted, on the % scale 0 is the no-effect control and ±100 the full control effect; potency means the concentration at half of the fitted maximal effect.

SMILES	TDP1 cell CPT	HT1080-NT tox	KB-V1 MDR tox	KB-3-1 cytotox	HT1080 IDH1KD tx	TDP1 cell noCPT
Cc1nc2nc(C)n(CCN3CCOCC3)c(=O)c2c(-c2cccc([N+](=O)[O-])c2)c1C(=O)CCCCCCCCCCN1CCC(c2ccccc2)(c2ccccc2)CC1	?	?	7.3µM*	?	21µM*	?
O=C(Nc1cccc(-c2csc(Nc3ccc(Cl)cc3)n2)c1)c1ccccc1	8.2µM*	?	i	i	?	16µM*
Cc1ccc(O)c(NC(=S)NC(=O)/C=C/c2ccco2)c1	7.3µM*	-26%	?	10µM*	-22%	6.5µM*
Cc1cc2c(n1-c1ccc(C(=O)NCC(C)c3ccccc3)cc1)CCCC2 (stereo unspecified)	23µM*	·	?	i	·	15µM*
Cc1onc(-c2ccccc2)c1C(=O)NC1CCC(C)CC1 (stereo unspecified)	13µM*	0%	i	?	-1%	?
CC1=C(C(=O)Nc2ccccc2)C(c2cccc(Cl)c2)n2nc(SCC(=O)c3ccc(C)cc3)nc2N1 (stereo unspecified)	-1%	·	i	i	·	-7%
CN1CCN(c2nc(-c3cccs3)cc(C(F)(F)F)n2)CC1	?	4%	16µM*	i	9%	?
CN(c1ccccc1)S(=O)(=O)c1cccc(NC(=O)c2cccc(C#N)c2)c1	?	-11%	i	?	-7%	15µM*
COc1ccc(NC(=S)Nc2ccc3nsnc3c2)cc1	6.5µM*	-25%	18µM*	i	?	18µM*
COc1ccccc1NC(=O)CCSCCC(=O)Nc1ccccc1OC	7%	5%	i	i	12%	?
NNC(=O)CSc1cccc2cccnc12	4%	0%	i	i	14%	3%
Cc1oc(-c2cccc(Cl)c2)nc1CSc1nncn2c1cc1occc12	27%	·	i	i	·	-2%
Cc1ccc(O)c(NC(=S)NC(=O)c2ccc(-c3ccc(Cl)cc3)o2)c1	23µM*	?	i	i	?	26µM*
O=C(/C=C/c1ccccc1O)c1ccc(Cl)cc1	21µM*	-9%	i	i	-23%	23µM*
CCN(CC(=O)Nc1c(F)cccc1F)C(=O)C1CCCO1 (stereo unspecified)	-9%	8%	i	i	9%	8%
O=C(CCSc1ccc(Cl)cc1)N1CCN(S(=O)(=O)c2ccccc2)CC1	21µM*	-8%	21µM*	i	-11%	18µM*
Cc1ccc(N2C(=O)CC(Sc3nc(C)cc(C)n3)C2=O)cc1 (stereo unspecified)	7.3µM*	?	?	?	?	8.2µM*
Cc1ccccc1OCc1nc2ccccc2c(=O)n1/N=C/c1ccco1	?	3%	i	i	-8%	?
CCOC(=O)C1=C(C)NC(=O)NC1/C(C)=C/c1ccccc1 (stereo unspecified)	-9%	-15%	21µM*	i	?	?
COc1ccc(NC(=O)CN2C(=O)CSc3ccc(S(=O)(=O)N4CCCC4)cc32)cc1OC	?	0%	i	i	6%	?
O=C(NCCCN1CCOCC1)c1cc2c([nH]c3ccccc32)c(-c2cccc(Br)c2)n1	8.2µM*	?	?	?	?	8.2µM*
CCc1c(C)sc2c1CCN(Cc1cccc(F)c1)C2c1ccccc1 (stereo unspecified)	?	·	i	i	·	12µM*
CCn1c2ccccc2c2nnc(SCCN3CCOCC3)nc21	-20%	1%	i	i	-1%	?
COc1ccc(Cl)c(-c2cc(C(=O)Nc3ccc(F)cc3)[nH]n2)c1	15µM*	-6%	i	i	-20%	23µM*
CNC(=O)CN1C(=O)CSc2ncccc21	-2%	0%	i	i	2%	-19%
SMILES	TDP1 cell CPT	HT1080-NT tox	KB-V1 MDR tox	KB-3-1 cytotox	HT1080 IDH1KD tx	TDP1 cell noCPT
COc1ccccc1CN(C)C(=O)c1cccc(S(=O)(=O)N2CCc3ccccc3C2)c1	?	4%	i	i	3%	16µM*
Cc1ccc(NCCC(=O)c2cccs2)cc1	2.9µM*	3%	i	i	8%	5.2µM*
COc1ccc(OCc2nc(N)nc(Nc3ccccc3)n2)cc1	-25%	1%	?	i	-7%	?
Cn1c(SCC(=O)N2c3ccccc3Sc3ccc(Cl)cc32)nnc1-c1ccco1	21µM*	0%	23µM*	i	7%	?
CC(C)CN1Cc2ccccc2Oc2cc(Br)ccc2S1(=O)=O	?	-1%	i	i	-1%	?
Oc1c(N=NC(=S)Nc2ccccc2F)c2ccccc2n1Cc1ccccc1Cl	6.5µM*	13µM*	i	4.1µM*	-1%	5.8µM*
O=C1CC[C@@H](O)CCN1CC[C@H](Sc1ccc(Br)cc1)c1ccccc1	23µM*	12%	?	i	12%	10µM*
Cc1ccc(-c2nnc3c4ccccc4c(-c4ccccc4)nn23)cc1	2%	·	·	·	·	-15%
Cc1cc(C)c(NC(=O)CCS(=O)(=O)c2cc3c(cc2Cl)NC(=O)CO3)c(C)c1	·	·	i	i	·	·
c1ccc(CNc2ccccn2)cc1	-1%	0%	i	i	-10%	-29%
CC(C)Sc1nnc2c3ccccc3n(C)c2n1	?	2%	·	·	5%	?
O=C(NCc1ccccc1)C(c1ccc(F)cc1)N1CCN(c2ccccc2F)CC1 (stereo unspecified)	9.2µM*	?	i	i	?	12µM*
O=C(Nc1cc(Cl)cc(Cl)c1)c1ccc(F)c(S(=O)(=O)NC2CCCC2)c1	16µM*	·	·	·	·	18µM*
COc1cc2cc(C)c(Br)c(OC)c2cc1OC	?	-4%	?	?	-14%	?
